According to PubChem BioAssay AID1508622 (National Center for Advancing Translational Sciences (NCATS), 2021):
Values without a mark were called inactive. Active and inactive are the calls of the source. Calls follow the shape of the dose curve; as a rule, active = well fitted activation curve with a large enough effect; inconclusive = small, poorly fitted or top-dose-only effect; inactive = no such curve, though single readings can be large or run the other way.

Experiment: Confirmatory qHTS for Identification of Small Molecule Activators of Huntingtin-Antisense Promoter Activity
Details: HEK293 HTT-AS promoter firefly luciferase reporter, 24 h; series mostly up to 57.5 µM; activity change, positive = activation: at the top concentration
Method in brief: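 Plated reporter HEK293 cells (24 h) received library compounds at up to 57.5 uM final or 50 uM PTC124, incubated 24 h at 37C; firefly luciferase luminescence was then recorded with Dual-Glo reagent.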
Potency is read from the fitted curve at half-maximal effect.

Going from `CCOC(=O)C1=C(CN2CCN(c3ccc(OC)cc3)CC2)NC(=O)NC1c1ccc(OC)cc1` (stereo not drawn) to `CCOC(=O)C1=C(CN2CCN(c3ccc(C)cc3C)CC2)NC(=O)NC1c1ccc(OC)cc1` (stereo not drawn), the “activity change, positive = activation” value falls from -49.8% to -91.2%.

Compared with `Cc1ccc(Cl)cc1-n1ncc2c(NC3CCCCC3)ncnc21`, `Cc1ccc(Cl)cc1N1CCN(C(=O)c2cccn2-c2nnc(N3CCCCC3)s2)CC1` is higher in “activity change, positive = activation” value: -26% for the first, -16.3% for the second.

First: Cc1oc(-c2ccc(C(=O)Nc3cccc(C(F)(F)F)c3)cc2)nc1CSc1ccccc1
Second: CCN(c1ccccc1)S(=O)(=O)c1cc(C(=O)Nc2ccc(Br)cc2)ccc1F
The “activity change, positive = activation” value of the first is lower: -90.4% for the first, -66.2% for the second.

Compared with `O=C(NCCSc1c(-c2ccccc2)[nH]c2ccccc12)c1ccc(S(=O)(=O)N2CCOCC2)cc1`, `COc1ccc(-c2[nH]c3ccccc3c2SCCNC(=O)c2cc(OC)c(OC)c(OC)c2)cc1` is lower in “activity change, positive = activation” value: -26.7% for the first, -35% for the second.

Compared with `OCCCn1c(-c2ccc(F)cc2)csc1=Nc1ccc(F)cc1`, `CC(C)Cn1c(-c2ccc(S(=O)(=O)N3CCCC3)cc2)csc1=Nc1ccccc1` is lower in “activity change, positive = activation” value: -26% for the first, -45.1% for the second.

Going from `O=C(CN1C(=O)C2(SCC(=O)N2c2ccc(F)c(F)c2)c2ccccc21)Nc1cccc(Cl)c1` (stereo not drawn) to `Cc1ccc(NC(=O)c2cc(S(=O)(=O)N3CCc4ccccc43)ccc2F)cc1Cl`, the “activity change, positive = activation” value rises from -40.2% to -23.8%.

First: COc1ccc(N2CCN(Cc3nc4c(c(=O)n(C)c(=O)n4C)n3C(C)C)CC2)cc1
Second: Cc1ccccc1-c1nc(CS(=O)CC(=O)N2CCN(c3cc(Cl)ccc3C)CC2)c(C)o1 (stereo not drawn)
The “activity change, positive = activation” value of the first is lower: -94.2% for the first, -92.8% for the second.

First: CCOC(=O)C1CCCN(S(=O)(=O)c2ccc3c(c2)CCCN3C(C)=O)C1 (stereo not drawn)
Second: COc1ccc(NS(=O)(=O)c2ccc3c(c2)CCN3C(=O)C2CC2)cc1OC
The “activity change, positive = activation” value of the first is higher: -33% for the first, -96.5% for the second.

Going from `Cc1cccc2sc(N3CCN(C(=O)CS(=O)(=O)c4ccc(F)cc4)CC3)nc12` to `O=C(CN1CCCN(S(=O)(=O)c2ccc(Br)cc2)CC1)Nc1cccc(C(F)(F)F)c1`, the “activity change, positive = activation” value rises from -37% to -31.7%.

Compared with `Cc1ccc(Cn2cc(/C=C(/C#N)C(=O)Nc3cccc(Cl)c3)c3ccccc32)cc1`, `Cc1ccc(C(C)C)c(OCCn2cc(C(=O)c3ccco3)c3ccccc32)c1` is higher in “activity change, positive = activation” value: -48.6% for the first, -25.9% for the second.

Going from `CCCc1cc(N2CCN(c3ccccc3F)CC2)n2cnnc2n1` to `COc1ccccc1CNC(=O)Cn1c(=O)oc2cc(S(=O)(=O)N3CCC(C)CC3)ccc21`, the “activity change, positive = activation” value rises from -69.4% to -39.5%.

First: CCS(=O)(=O)c1ncc(Cl)c(C(=O)NCc2ccc(OC)cc2)n1
Second: CCSc1ncc(Cl)c(C(=O)Nc2ccc(S(=O)(=O)N3CCCCC3)cc2)n1
The “activity change, positive = activation” value of the first is lower: -95.5% for the first, -39.5% for the second.

First: COc1ccc(C(=O)Nc2nc(-c3nnn(-c4ccc(F)cc4F)c3C)ns2)cc1
Second: COc1ccc(-c2nc3sc(CCNS(=O)(=O)c4ccc(F)c(C)c4)c(C)n3n2)cc1
The “activity change, positive = activation” value of the first is higher: -24.9% for the first, -26.6% for the second.

Going from `COc1ccc(C(=O)NCC(c2cccnc2)N2CCc3ccccc32)cc1` (stereo not drawn) to `CCOc1ccc(C(=O)Nc2ccc(S(=O)(=O)N3CCCCC3c3cccnc3)cc2)cc1` (stereo not drawn), the “activity change, positive = activation” value falls from -45.2% to -70.1%.

Going from `COc1cc(NC(=O)Cn2c(=O)oc3cc(S(=O)(=O)N4CCCCCC4)ccc32)cc(OC)c1` to `COc1cccc(CNC(=O)Cn2c(=O)oc3cc(S(=O)(=O)N4CCC(C)CC4)ccc32)c1`, the “activity change, positive = activation” value rises from -39.7% to -21.7%.

First: CCCCOc1cccc(C(=O)N(Cc2ccc(C)o2)c2ccccn2)c1
Second: CCCN(C(=O)CCc1nc(-c2ccc(C)cc2)no1)c1ccc(OCC)cc1
The “activity change, positive = activation” value of the first is lower: -96.2% for the first, -22% for the second.

First: CCOc1ccc(-c2cc(C)n3nc(C(=O)Nc4ccc(C)c(C)c4)cc3n2)cc1
Second: O=C(CCn1cnc2onc(-c3ccc(F)cc3)c2c1=O)Nc1ccc(F)c(Cl)c1
The “activity change, positive = activation” value of the first is higher: -41.8% for the first, -93.5% for the second.

First: Cc1cccc(CN2C(=O)N(c3ccc(C(C)C)cc3)S(=O)(=O)c3ccccc32)c1
Second: COc1ccc2sc(N(Cc3cccnc3)C(=O)c3cccs3)nc2c1
The “activity change, positive = activation” value of the first is higher: -26.1% for the first, -46.8% for the second.

With `CCc1ccc2c(c1)-c1ccccc1S(=O)(=O)N2CC(=O)N1CCCCC1` the Potency was 9.53 µM (active).
In the case of `O=c1cc(-c2ccccc2)oc2cc(O)cc(O)c12`, the Potency was 26.9 µM (active).
